# EPAC2 antagonist = blocks human EPAC2 exchange factor; Q8WZA2; EPAC2 GEF exchange of Rap1B-BODIPY-GDP, fluorescence; actives 0.18% (n = 360,000); AID 720708; Potency, µM (highest dose often 114 µM), for inactives: at the top dose activity, negative = inhibition, usual class: inhibitors; also: potency is read from the fitted curve at half-maximal effect; % is scaled to controls: 0 for no effect and ±100 for the full control effect; nearly all actives have a fitted effect of over 45% in size
# KCNH2 3.1 inh = inhibitors of human KCNH2 3.1 potassium channel isoform | U2OS KCNH2 3.1, thallium flux FluxOr; active compounds read low | activity change, % (tested at about 1.8 µM) | actives 0.95% (n = 340,000) | AID 720553;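 active = maximum activity change below -70%; inconclusive = maximum activity change from -70% to -50%; inactive = maximum activity change above -50%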;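 also: thallium influx rate constant from kinetic fluorescence after stimulation buffer; % is scaled to controls: 0 for no effect and ±100 for the full control effect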
#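 FluxOr-based Tl+ influx in U2OS cells transduced with KCNH2 3.1 virus; rate constants normalized to DMSO controls.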
# hERG WT inh = inhibitors of human wildtype KCNH2 potassium channel. Q12809. U2OS, BacMam KCNH2, thallium flux FluxOr; active compounds read low. activity change, % at 1.84 µM. actives 0.37% (n = 340,000);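 active = maximum activity change below -70%; inconclusive = maximum activity change between -70% and -50%; inactive = maximum activity change above -50%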; also: % is scaled to controls: 0 for no effect and ±100 for the full control effect
#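 U2OS cells were transduced with wild-type KCNH2 virus (2.03 x 10^8 / mL) for 4 h at room temperature, then cultured overnight at 37 C. Thallium flux was read with FluxOr dye. Rate constants were normalized to DMSO controls.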
# EPAC1 agonist = activates human EPAC1 exchange factor | O95398 | EPAC1 agonist qHTS, biochemical assay; response scale: 100% = response to 6.5 mM cAMP | Potency, µM (titrated, usually from 154 µM), for inactives: top-dose activation, hits mostly activators | actives 0.073% (n = 360,000) | AID 720707; also: potency is read from the fitted curve at half-maximal effect; nearly all actives have a fitted effect of over 60% in size
#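 Multi-concentration qHTS readout: loss of Rap1B-bound BODIPY-GDP fluorescence driven by 100 nM EPAC1 with excess GDP (50 uM), monitored kinetically at room temperature; agonist response expressed relative to 6.5 mM cAMP.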
# EPAC2 ag = activates human EPAC2 exchange factor; EPAC2 activation, biochemical qHTS; response scale: 100% = 6.5 mM cAMP response; AID 720711; Q8WZA2; actives 0.079% (n = 360,000); Potency, µM (doses to about 154 µM), for the others: at the highest dose activation, usual class: activators; also: potency is read from the fitted curve at half-maximal effect; nearly all actives have a fitted effect of over 50% in size
#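 Compounds were titrated in qHTS against a Rap1B-BODIPY-GDP (250 nM) complex with EPAC2 (100 nM) and GDP (50 uM). BODIPY-GDP release tracked at 480/540 nm over 30 min at room temperature, normalized to 6.5 mM cAMP.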
# EPAC1 antagonist = blocks human EPAC1 exchange factor | O95398 | EPAC1 GEF assay, Rap1b-BODIPY-GDP exchange fluorescence | actives 0.14% (n = 360,000) | Potency, µM (series often up to 115 µM), for the others: at the top dose activity change, negative = inhibition, usual class: inhibitors;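 also: potency is read from the fitted curve at half-maximal effect; plate controls were vehicle for no effect and positive control for full effect; nearly all actives have a fitted effect of over 50% in size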
# * hit, by the source's call; ? = inconclusive; . = not tested or not shown. This is a sample that favours compounds with a hit; in the whole collection about 1.4% have one here. Unless noted, calls follow the shape of the dose curve; as a rule, active = well fitted curve in the direction sought with a large enough effect; inconclusive = small, poorly fitted or top-dose-only effect, or another doubt; inactive = no such curve, though single readings can be large; an effect the other way counts as inactive or inconclusive.
SMILES,EPAC2 antagonist,KCNH2 3.1 inh,hERG WT inh,EPAC1 agonist,EPAC2 ag,EPAC1 antagonist
O=c1c2ccccc2[nH]c(=S)n1CCCN1CCN(c2ccccc2F)CC1,-6%,13,-70*,-15%,5%,-15%
Cc1ccc(OCC(O)Cn2c(=N)n(Cc3ccccc3)c3ccccc32)cc1 (stereo not given),0%,-75*,-94*,-8%,-4%,4%
Cc1cc(NCCCn2ccnc2)n2ncc(-c3ccc(Cl)cc3)c2n1,-3%,-73*,-2,12%,11%,-13%
O=[N+]([O-])/C=C/c1cn(Cc2ccc(Cl)cc2)c2ccccc12,22%,-6,3,?,100µM*,-12%
CCO/C(=C/c1sc2ccc(OC)cc2[n+]1CCCS(=O)(=O)[O-])CC,2%,-6,0,0%,3%,3%
CCOc1ccc2ncc(C(=O)c3ccc(OC)cc3)c(N3CCN(CC)CC3)c2c1,4%,-75*,?,10%,13%,-16%
CCOc1ccccc1NC(=O)Cn1nnc(C(=O)Nc2ccc(C)cc2)c1N,12%,-7,-127*,3%,-4%,10%
Cc1nc(CNS(=O)(=O)c2cc(F)ccc2F)cs1,8%,-181*,-8,16%,7%,7%
CN1C(=O)/C(=C/c2coc3ccc(O)cc3c2=O)SC1=S,3%,-3,-4,4%,5%,0%
CC[n+]1c(/C=C/C=C/N(C(C)=O)c2ccccc2)sc2cc(OC)ccc21,46%,-20,2,100µM*,?,141%
O=C(c1cccc(NC2=NC3CS(=O)(=O)CC3S2)c1)N1CCN(c2cccc(Cl)c2)CC1 (stereo not given),-22%,12,14,1%,1%,-20%
CNc1ccc(Cl)cc1S(=O)(=O)c1ccccc1[N+](=O)[O-],63µM*,.,.,-4%,6%,-16%
N#Cc1cccc(NC(=O)c2cc(C3CCCCN3C(=O)c3cccs3)on2)c1 (stereo not given),-9%,.,.,1%,9%,-13%
CN(CC(=O)Nc1ccccc1Br)C(=O)c1ccncc1,26%,-105*,2,-15%,4%,-3%
COc1ccc(CNC(=O)C[C@@H]2C=C[C@@H](NS(=O)(=O)c3cccc(OC)c3)[C@@H](CO)O2)cc1,5%,.,.,3%,2%,1%
COc1ccc(CN(C)CC(=O)Nc2ccc(N3CCOCC3)cc2)cc1OC,3%,6,14,3%,7%,-13%
CCOc1ccc(C=NNc2ccc(S(=O)(=O)Nc3ccccc3C(=O)O)cc2[N+](=O)[O-])cc1OC,-13%,-1,7,5%,-5%,-13%
Cc1cc(C)nc(SCc2ccc(Cl)cc2)n1,-4%,-2,-16,2%,15%,-5%
O=[N+]([O-])c1cc(Cl)cc(/C=N/NC(=S)Nc2ccc(S(=O)(=O)N3CCOCC3)cc2)c1O,56µM*,3,-7,-10%,-11%,?
CC1=C(C(=O)N(C)C)CC(CC(=O)NC(c2ccccc2)c2ccccc2)C(=O)N1CCC1=CCCCC1 (stereo not given),-21%,1,1,-5%,-2%,-19%
CCCCCCCCN1C(=O)[C@H](CC(=O)N2CCN(C(=O)OCC)CC2)C[C@@]2(C(=O)OC)CCCCC=C12,?,.,.,-16%,0%,-6%
CN(CCO)c1ccc(C=NNc2ccc([N+](=O)[O-])cc2S(=O)(=O)Nc2ccccc2C(=O)O)cc1,?,3,5,-6%,1%,50µM*
CCN1CCN(c2ccc(S(=O)(=O)N3CCCCC3)cc2NC(=O)/C=C/c2ccc(OC(F)F)cc2)CC1,-10%,-80*,-90*,-2%,1%,-11%

# Source: PubChem BioAssay (National Center for Advancing Translational Sciences (NCATS))
